Results as given in PubChem BioAssay (NCATS).
“And” between values parts separate entries of the source, which are not always exact repeats. Identical values can stand only once. Results filed as inconclusive are left out. Values without a mark were called inactive. The source made the active and inactive calls. The call rests on the fitted dose curve; in most records, active means well fitted curve in the direction sought with a large enough effect in the repeat runs; inconclusive means weak or mixed curves; inactive means no such curve, though single readings can be large; an effect the other way counts as inactive or inconclusive.

Experiment: qHTS assay for small molecule agonists of the antioxidant response element (ARE) signaling pathway measured by Nrf2-dependant transcriptional activity (AID 720636);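 further: HepG2 cells with an ARE-driven luciferase reporter; % of control where 0% means no effect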
Settings: ARE-luc HepG2, Nrf2 luciferase reporter, 16 h; series mostly up to 92.4 µM; activation: at the top concentration
Method in brief: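 HepG2 ARE-luc reporter line, 1% dialyzed FBS; 6 hr attachment at 37 C, compound pinned in, 16 hr at 37 C/5% CO2; ONE-Glo, 30 min RT, luminescence read.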

SMILES | activation [%] | Potency
CCCCCCc1ccc(-c2ccc(C#N)cc2)cc1 | -1.37 | –
Nc1cnn([C@@H]2O[C@H](CO)[C@@H](O)[C@H]2O)c(=O)n1 | 0.0425 | –
CCCCCCCCOc1ccc(C(=O)O)cc1 | 2.99 | –
Oc1c(Cl)cc(Cl)c(Cl)c1Cl | – | inactive
CC(C)OCC1CO1 (centres undefined) | 0.0535 | –
C/C(Cl)=C/CCl | -0.621 | –
CCCCNCC | 0.0791 | –
O=c1[nH]ncc2ccccc12 | -0.0827 | –
c1ccc(COCc2ccccc2)cc1 | -0.0135 | –
O=[N+]([O-])c1cccc(I)c1 | 1.41 | –
c1ccc2c(c1)ccc1ccccc12 | – | inactive
Cc1ccc(C(=O)O)cc1[N+](=O)[O-] | -1.48 | –
COc1ccc([N+](=O)[O-])cc1N | 0.125 | –
OCC(CO)(CBr)CBr | – | inactive
Nc1cc(C(=O)O)c(O)c(S(=O)(=O)O)c1 | -0.466 | –
Oc1ccc2c(c1)OCO2 | -0.743 | –
c1ccncc1 | -0.167 | –
CC(=O)OC1CC(C)OC(C)O1 (centres undefined) | – | inactive

SMILES | activation [%] | Potency
O=C(OCc1ccccc1)c1ccccc1O | – | inactive
C/C=C/C=C/C=O | 1.79 | –
CCN(CC)c1ccc2c(C)cc(=O)oc2c1 | 1.94 | –
c1c[nH]cn1 | -0.744 | –
O=C(O)/C=C/c1ccc(/C=C/C(=O)O)cc1 | -1.07 | –
CCCCOC(=O)COc1ccc(Cl)cc1Cl | – | inactive
CC(=O)OC(C(=O)c1ccccc1)c1ccccc1 (centres undefined) | -1.39 | –
CCCCCCN | -0.53 | –
CC(=O)Nc1cccc(C)c1 | 0.0389 | –
CCC(Cl)CC(Cl)C(Cl)C(Cl)C(Cl)C(C)Cl (centres undefined) | -0.654 | –
COc1ccc(C)cc1N | -0.599 | –
CCc1ccc(C(c2ccc(CC)cc2)C(Cl)Cl)cc1 | -0.328 | –
C[C@@H]1CC2(OC(O)[C@]3(C)O[C@H]23)O[C@H]2C[C@@]3(C)[C@@H]4CC[C@H]5C(C)(C)C(O[C@@H]6OC[C@@H](O)[C@H](O)[C@H]6O)CC[C@@]56C[C@@]46CC[C@]3(C)[C@@H]12 (some centres undefined) | -4.43 | –
O=[N+]([O-])c1ccccc1Nc1ccccc1 | -1.32 | –
C=CC1CO1 (centres undefined) | 0.0688 | –
COc1cc(-c2ccc(N=C=O)c(OC)c2)ccc1N=C=O | – | inactive
CCOC(=O)C1OC1c1ccccc1 (centres undefined) | 0.0355 | –

Experiment: qHTS assay for small molecule antagonists of the retinoid-related orphan receptor gamma (ROR-gamma) signaling pathway - cell viability counter screen (AID 720652);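 further: compound exposure lasted 16 hr before ATP read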; further: potency means the concentration at half of the fitted maximal effect;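 on activity change, negative = cytotoxicity: CHO reporter cells with doxycycline-induced ROR-gamma expression; on the % scale 0 is the no-effect control and ±100 the full control effect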
Settings: RORgamma reporter cell line viability counter screen; series mostly up to 92.2 µM; activity change, negative = cytotoxicity: at the top concentration
Method in brief: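 CHO RORE-LUC/TET-ROR line, 1,000 cells/well, 37 C 5% CO2 5 hr; cpd or DMSO + doxycycline induction, 16 hr. CellTiter-Glo, 30 min RT, luminescence = ATP content.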

SMILES | activity change, negative = cytotoxicity [%] | Potency
Nc1cnn([C@@H]2O[C@H](CO)[C@@H](O)[C@H]2O)c(=O)n1 | -22.1 | –
CCCCCCCCOc1ccc(C(=O)O)cc1 | -14.4 | –
Oc1c(Cl)cc(Cl)c(Cl)c1Cl | 7.74 | –
CC(C)OCC1CO1 (centres undefined) | -2.63 | –
C/C(Cl)=C/CCl | 1.22 | –
CCCCNCC | 2.17 | –
O=c1[nH]ncc2ccccc12 | 3.19 | –
c1ccc(COCc2ccccc2)cc1 | 3.59 | –
O=[N+]([O-])c1cccc(I)c1 | -1.32 | –
Nc1ccc2c(c1)C(=O)c1ccccc1C2=O | -5.3 | –
c1ccc2c(c1)ccc1ccccc12 | 9.1 | –
Nc1ccc(N=Nc2ccccc2)c(N)c1 | -18.3 | –
Cc1ccc(C(=O)O)cc1[N+](=O)[O-] | 6.51 | –
COc1ccc([N+](=O)[O-])cc1N | -1.39 | –
OCC(CO)(CBr)CBr | 5.45 | –
Nc1cc(C(=O)O)c(O)c(S(=O)(=O)O)c1 | -1.05 | –
Oc1ccc2c(c1)OCO2 | 4.39 | –
c1ccncc1 | 1.2 | –

SMILES | activity change, negative = cytotoxicity [%] | Potency
CC(=O)OC1CC(C)OC(C)O1 (centres undefined) | 11.3 | –
O=C(OCc1ccccc1)c1ccccc1O | -8.56 | –
C/C=C/C=C/C=O | – | 29.8 µM (active)
CCN(CC)c1ccc2c(C)cc(=O)oc2c1 | 16.4 | –
c1c[nH]cn1 | 7.45 | –
c1ccc(SCCSc2ccccc2)cc1 | 4.34 | –
O=C(O)/C=C/c1ccc(/C=C/C(=O)O)cc1 | -1.15 | –
CCCCOC(=O)COc1ccc(Cl)cc1Cl | -0.0015 | –
CC(=O)OC(C(=O)c1ccccc1)c1ccccc1 (centres undefined) | 16.7 | –
CCCCCCN | -13.5 | –
CC(=O)Nc1cccc(C)c1 | 2.26 | –
COc1ccc(C)cc1N | 9.03 | –
O=[N+]([O-])c1ccccc1Nc1ccccc1 | -2.86 | –
C=CC1CO1 (centres undefined) | -3.29 | –
COc1cc(-c2ccc(N=C=O)c(OC)c2)ccc1N=C=O | 1.02 | –
CCOC(=O)C1OC1c1ccccc1 (centres undefined) | -17.5 | –
COc1ccc(C(=O)Nc2ccccc2)cc1[N+](=O)[O-] | -7.21 | –

Experiment: qHTS assay for small molecule agonists of the antioxidant response element (ARE) signaling pathway measured by Nrf2-dependant transcriptional activity - cell viability counter screen (AID 720653); further: potency means the concentration at half of the fitted maximal effect; on max response: on the % scale 0 is the no-effect control and ±100 the full control effect
Settings: ARE-bla HepG2 viability, CellTiter-Glo ATP luminescence, 16 h; max response: hits give low values
Method in brief: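 Cytotoxicity counter screen: intracellular ATP quantified by CellTiter-Glo luminescence in the same ARE-bla HepG2 plates, after 16 h compound exposure and a 2 h beta-lactamase substrate step.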

SMILES | max response | Potency
CCCCCCc1ccc(-c2ccc(C#N)cc2)cc1 | -11.9% | –
Nc1cnn([C@@H]2O[C@H](CO)[C@@H](O)[C@H]2O)c(=O)n1 | 20.2% | –
Oc1c(Cl)cc(Cl)c(Cl)c1Cl | -1.59% and 6.5% | –
CCCCNCC | 3.95% | –
O=c1[nH]ncc2ccccc12 | 2.85% | –
c1ccc(COCc2ccccc2)cc1 | 3.34% | –
O=[N+]([O-])c1cccc(I)c1 | 2.94% | –
c1ccc2c(c1)ccc1ccccc12 | -0.337% and -2.44% | –
Cc1ccc(C(=O)O)cc1[N+](=O)[O-] | -1.34% | –
OCC(CO)(CBr)CBr | 9.25% and 7.51% | –
Oc1ccc2c(c1)OCO2 | 5% | –
c1ccncc1 | -7.78% | –
CC(=O)OC1CC(C)OC(C)O1 (centres undefined) | 6.75% and -0.741% | –
O=C(OCc1ccccc1)c1ccccc1O | 4.39% and 10% | –
C/C=C/C=C/C=O | -19.3% | –
CCN(CC)c1ccc2c(C)cc(=O)oc2c1 | -2.1% | –
c1c[nH]cn1 | -2.06% | –
c1ccc(SCCSc2ccccc2)cc1 | 1.28% | –
O=C(O)/C=C/c1ccc(/C=C/C(=O)O)cc1 | -1.74% | –
CCCCOC(=O)COc1ccc(Cl)cc1Cl | -6.14% and -13.6% | –
CC(=O)OC(C(=O)c1ccccc1)c1ccccc1 (centres undefined) | -8.03% | –
CCCCCCN | -8.85% | –
CCC(Cl)CC(Cl)C(Cl)C(Cl)C(Cl)C(C)Cl (centres undefined) | -9.68% | –
CCc1ccc(C(c2ccc(CC)cc2)C(Cl)Cl)cc1 | -5.77% | –
C[C@@H]1CC2(OC(O)[C@]3(C)O[C@H]23)O[C@H]2C[C@@]3(C)[C@@H]4CC[C@H]5C(C)(C)C(O[C@@H]6OC[C@@H](O)[C@H](O)[C@H]6O)CC[C@@]56C[C@@]46CC[C@]3(C)[C@@H]12 (some centres undefined) | – | 70.8 µM (active)
O=[N+]([O-])c1ccccc1Nc1ccccc1 | -2.68% | –
C=CC1CO1 (centres undefined) | -12.7% | –
COc1cc(-c2ccc(N=C=O)c(OC)c2)ccc1N=C=O | 21.7% and 2.99% | –
CCOC(=O)C1OC1c1ccccc1 (centres undefined) | 8.37% | –
